Screens deposited in PubChem BioAssay by National Center for Advancing Translational Sciences (NCATS).
HCMV antiviral: human cytomegalovirus inhibition; HFF cells, HCMV-luciferase reporter, 72 h; hits give low values; activity change, negative = inhibition, % at 57.5 µM; actives 4.5% (n = 410,000); in the data active means activity change below about -60%; inconclusive means no clear call, values can overlap the other calls; inactive means above about -39%
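Compounds were evaluated in HFFs infected with an HCMV luciferase reporter virus (MOI 1 PFU/cell). Luciferase in lysates collected 72 h post infection served as the replication measure.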
HCV inh: blocks hepatitis C virus | actives 3.4% (n = 340,000) | Potency, µM (titrated, usually from 41.8 µM), for inactives: top-dose activity change, negative = inhibition, usual class: inhibitors | AID 651820 | Huh7.5.1 HCVcc-Cre infection, luciferase reporter, 44 h; active means well fitted inhibition curve with a large enough effect; inconclusive means small, poorly fitted or top-dose-only effect, or another doubt; inactive means no such curve, though single readings can be large or run the other way; further: potency means the concentration at half of the fitted maximal effect
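After 44 h co-culture of compound, cells and HCVcc-Cre (~0.5 moi), substrate is added for 15 min at room temperature and luciferase measured over 15 sec. Cells were seeded at 1,000/well and pre-cultured 4 h.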
Marburg entry inh: inhibitors of Marburg virus binding or cell entry; Marburg virus pseudotyped entry inhibition, cell reporter; actives 1.8% (n = 300,000); Potency, µM (series often up to 37.8 µM), inactives show at the top dose activity change, negative = inhibition, most hits filed as inhibitors; calls by dose curve; tested in HEK293 cells; further: potency means the concentration at half of the fitted maximal effect
FMDV antiviral: blocks foot and mouth disease virus | FMDV antiviral cell-based qHTS | actives 1.2% (n = 410,000) | Potency, µM (titrated, usually from 57.9 µM), for the others: at the highest dose activity change, negative = inhibition, most hits filed as inhibitors; calls by dose curve; tested in HEK293T cells; further: read-out not given here; potency means the concentration at half of the fitted maximal effect; nearly all actives have a fitted effect of over 45% in size
LASV entry inh: Lassa virus entry inhibition. actives 1.2% (n = 300,000). Potency, µM (series often up to 37.9 µM), without a hit: top-dose activity change, negative = inhibition, usual class: inhibitors. Lassa virus pseudotype entry inhibition, cell reporter; calls by dose curve; tested in HEK293 cells; further: potency means the concentration at half of the fitted maximal effect; nearly all actives have a fitted effect of over 50% in size
* hit, by the source's call; ! = a repeat was not active; [ ] = remark or other dose. The list is not random: actives were taken first. Their share in the collection is about 7.9%. On the % scale 0 is the no-effect control and ±100 the full control effect.

Screening COc1cc(/C=N/NC(=O)COc2cccc(F)c2)ccc1OS(=O)(=O)c1ccc(C)cc1 returned HCMV antiviral inconclusive, HCV inh inconclusive, Marburg entry inh inconclusive, FMDV antiviral 0% and LASV entry inh inconclusive.
For COc1ccc(NC(=O)CN(c2ccccc2OC)S(=O)(=O)c2cccs2)cc1Cl the results were HCMV antiviral -7, HCV inh inconclusive, Marburg entry inh inconclusive, FMDV antiviral -17% and LASV entry inh -28%.
O=C1/C(=C\c2ccccc2)C[C@@]2(O)[C@H]3Cc4ccc(O)c5c4[C@@]2(CCN3CC2CC2)[C@@H]1O5 was read as FMDV antiviral 22µM*.
`COc1ccccc1NC(=O)CN1C(=O)C(c2ccc(F)cc2)=NC1(C)C` gave HCMV antiviral -9, Marburg entry inh inconclusive, FMDV antiviral inconclusive and LASV entry inh 22%[46.1 µM].
For CCNS(=O)(=O)c1ccc(NC(=O)Nc2ccccc2OC)cc1 the results were HCMV antiviral -21, HCV inh inconclusive, Marburg entry inh 9%[46.1 µM], FMDV antiviral 20% and LASV entry inh -15%.
For CC1(C)Cc2c(c(N3CCOCC3)nc3sc4c(NCc5ccccc5)nnnc4c23)CS1 the results were HCMV antiviral inconclusive, HCV inh -21%, Marburg entry inh -11%, FMDV antiviral 5% and LASV entry inh inconclusive.
`NS(=O)(=O)c1ccc(CNC(=O)/C=C/c2cccc(Cl)c2)cc1` gave HCMV antiviral 5, HCV inh 2%, Marburg entry inh 27%, FMDV antiviral -17% and LASV entry inh 1%.
`CCCNC(=O)N1CC(=O)N2[C@@H](CO)[C@H](c3ccc(Br)cc3)[C@@H]2C1` gave HCMV antiviral -5.
Screening CCOC(=O)COn1c(=O)c(-c2ccccc2)[n+]([O-])c2ccccc21 returned HCMV antiviral -31, HCV inh 10%, Marburg entry inh 4%[46.1 µM], FMDV antiviral -7% and LASV entry inh 0%[46.1 µM].
For Cc1ccc(CN2CCC(c3cc(-c4ccc(Cl)cc4)n[nH]3)CC2)cc1 the results were HCMV antiviral -99*, HCV inh 13µM*, Marburg entry inh inconclusive, FMDV antiviral inconclusive and LASV entry inh inconclusive.
COc1ccc(N=C2C(=O)Nc3ccccc32)cc1 was read as HCMV antiviral -13, HCV inh 10%, Marburg entry inh 6%, FMDV antiviral 31% and LASV entry inh inconclusive.
COc1cc(OC)c2c(=O)c(OC)c(-c3ccc(OC)c(OC)c3)oc2c1 was read as HCV inh 1.1µM* and FMDV antiviral 5%.
For O=C(Nc1c2c(nc3ccccc13)CCCC2)c1cccc([N+](=O)[O-])c1 the results were HCMV antiviral -64*, HCV inh inconclusive, Marburg entry inh -9%, FMDV antiviral -19% and LASV entry inh inconclusive.
For O=[N+]([O-])c1ccc(NC(=S)NCc2ccncc2)cc1 the results were HCMV antiviral -19, HCV inh inconclusive, Marburg entry inh inconclusive, FMDV antiviral -6% and LASV entry inh 1%[46.1 µM].
CCN(CC)CCNC(=O)c1ccc(NC(=O)Cc2cccc3ccccc23)cc1 was read as HCMV antiviral -24, HCV inh inconclusive, Marburg entry inh 11µM*, FMDV antiviral 2% and LASV entry inh -12%[46.1 µM].
For CCN(C(=O)c1ccc(N2CC3CC(C2)c2cccc(=O)n2C3)c(NC(=O)c2ccncc2)c1)c1cccc(C)c1 (stereo not drawn) the results were HCMV antiviral -75*, HCV inh 15% and FMDV antiviral -10%.
Cc1cccc(C(=O)NC2CC3CCCC(C2)N3Cc2ccccc2)c1 (stereo not drawn) was read as HCMV antiviral -15, HCV inh -1%, Marburg entry inh 3.2µM*, FMDV antiviral -5% and LASV entry inh -11%[46.1 µM].
`COC[C@H]1O[C@@H]2O[C@@H]1[C@@H](C=Cc1ccccc1)C[C@H]2C` gave Marburg entry inh 5%[14.2 µM].
O=C(NCCc1ccccc1)c1cccc(S(=O)(=O)N2CCCCC2)c1 was read as HCMV antiviral -33, HCV inh -18%, Marburg entry inh inconclusive, FMDV antiviral 13% and LASV entry inh -34%.
For CCOc1ccccc1N(CC(=O)NC1CCCCC1)S(=O)(=O)c1ccc(C)cc1 the results were HCMV antiviral -77*, HCV inh -13%, Marburg entry inh 3.2µM*, FMDV antiviral 15% and LASV entry inh inconclusive.
Cc1nnc(C)n1/N=C/c1ccc(O)cc1 was read as HCMV antiviral -2, HCV inh 11%, Marburg entry inh 2%, FMDV antiviral -11% and LASV entry inh 10%.
Screening Cc1cccc(NC(=O)c2sc(-n3nc(C)c(Cc4ccc5c(c4)OCO5)c3C)nc2C)c1C returned HCMV antiviral -8, Marburg entry inh 0%[46.1 µM], FMDV antiviral 5% and LASV entry inh 6%[46.1 µM].
Screening COc1ccc(Cl)cc1NC(=O)Cn1c(=O)n(Cc2ccco2)c(=O)c2cccnc21 returned HCMV antiviral -20, Marburg entry inh 6%[46.1 µM] and FMDV antiviral 0%.
For Cc1ccccc1OCCc1c(C)[nH]c(=S)[nH]c1=O the results were HCMV antiviral -64*, HCV inh -25%, Marburg entry inh inconclusive, FMDV antiviral inconclusive and LASV entry inh inconclusive.
For COc1ccc(-c2[nH]ncc2C(=O)NCc2ccccc2C)cc1 the results were HCMV antiviral inconclusive, Marburg entry inh -16%[46.1 µM] and FMDV antiviral -12%.
`C=CCN(c1ccccc1Cl)S(=O)(=O)c1cccc(C(=O)OCC(=O)N(C)C2CCS(=O)(=O)C2)c1` (stereo not drawn) gave HCMV antiviral -31, HCV inh 3.5µM*, Marburg entry inh inconclusive, FMDV antiviral -28% and LASV entry inh inconclusive.
O=C(Nc1cccc(NC(=O)c2cc([N+](=O)[O-])ccc2Cl)n1)c1cc([N+](=O)[O-])ccc1Cl was read as HCV inh 1.1µM* and FMDV antiviral 13µM*.
Cn1c(/C=C/c2cccc([N+](=O)[O-])c2)nc2ccccc2c1=O was read as HCMV antiviral -61*, HCV inh -15% and FMDV antiviral -29%.
For CCCn1nc(C(=O)Nc2nc(-c3ccccn3)cs2)c2ccccc2c1=O the results were HCMV antiviral 28, HCV inh 5µM* and FMDV antiviral inconclusive.
Screening CCC1CN2CCc3cc(OC)c(OC)cc3C2CC1CC1NCCc2cc(OC)c(OC)cc21 (stereo not drawn) returned FMDV antiviral 0%.
For CCCSC1=C(C#N)C(c2ccccc2C)CC(=O)N1 (stereo not drawn) the results were HCMV antiviral -99*, HCV inh -12%, Marburg entry inh inconclusive, FMDV antiviral inconclusive and LASV entry inh -15%.
For CCc1cccc(NC(=O)CSc2nncn3c2cc2sccc23)c1 the results were HCMV antiviral inconclusive, FMDV antiviral -2% and LASV entry inh -5%[46.1 µM].
